JMJD2A Tudor: JMJD2A Tudor domain (human) inhibition. O75164. AlphaScreen JMJD2A-Tudor / H3K4me3 peptide binding. Potency, µM (highest dose often 114 µM), without a hit: top-dose activity change, negative = inhibition, usual class: inhibitors. 4.4% of 390,000 active. AID 504339; note: % is set by controls: 0 for no effect and ±100 for the full control effect; nearly all actives have a fitted effect of over 50% in size
G9a block: G9a (human) methyltransferase inhibition; Q96KQ7; G9a H3K9 monomethylation, AlphaScreen, 2 h; Potency, µM (doses to about 102 µM), without a hit: at the highest dose activity, negative = inhibition, most hits filed as inhibitors; 8.8% of 350,000 active; note: % is set by controls: 0 for no effect and ±100 for the full control effect; nearly all actives have a fitted effect of over 75% in size
Target sequence (Q96KQ7 913-1193 limits assumed): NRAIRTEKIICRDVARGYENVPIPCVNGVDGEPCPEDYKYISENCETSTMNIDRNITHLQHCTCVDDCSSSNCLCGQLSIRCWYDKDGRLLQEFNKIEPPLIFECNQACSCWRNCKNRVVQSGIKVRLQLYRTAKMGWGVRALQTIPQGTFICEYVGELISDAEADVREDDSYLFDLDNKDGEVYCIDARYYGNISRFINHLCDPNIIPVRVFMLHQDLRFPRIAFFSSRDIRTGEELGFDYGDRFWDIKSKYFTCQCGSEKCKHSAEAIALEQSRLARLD
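Compounds were preincubated with 20 nM G9a for 15 min, after which biotinylated H3K9 peptide (500 nM) and SAM (20 uM) started a 2 h room-temperature reaction. Monomethylated product was quantified by antibody-based AlphaScreen chemiluminescence.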
GLS inhibitor: glutaminase GLS (human) inhibition. O94925. GLS enzymatic activity, qHTS titration. Potency, µM (series often up to 45.5 µM), for the others: at the highest dose activity change, negative = inhibition, usual class: inhibitors. 0.21% of 410,000 active. AID 624170; note: % is set by controls: 0 for no effect and ±100 for the full control effect
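Human kidney-isoform GLS in 45 mM KH2PO4 pH 8.2, 0.02% Tween-20, with compound, started with 1mM L-Glutamine (added stock). Glutamate oxidase/HRP/Amplex red coupled fluorescence read at start and after 30 min at RT.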
BAZ2B block: inhibitors of human BAZ2B bromodomain. Q9UIF8. AlphaScreen BAZ2B-H3K14Ac peptide displacement. Potency, µM (series often up to 114 µM), without a hit: top-dose activity change, negative = inhibition, usual class: inhibitors. 4.4% of 360,000 active. AID 504333; note: % is set by controls: 0 for no effect and ±100 for the full control effect; nearly all actives have a fitted effect of over 60% in size
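AlphaScreen displacement: compounds (up to 110uM) incubated 30 min at room temperature with a preformed 50 nM BAZ2B/50 nM biotinylated H3K14Ac peptide complex in PBS pH 7.4 with Tween-20. Donor and acceptor beads at 10 ug/mL final added, 20 min light-protected before reading.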
L3MBTL1 block: L3MBTL1 (human) inhibition. Q9Y468. AlphaScreen L3MBTL1–H3K9me1 peptide binding. Potency, µM (doses to about 57.1 µM), inactives show at the highest dose activity, negative = inhibition, hits mostly inhibitors. 0.66% of 230,000 active. AID 485360; note: % is set by controls: 0 for no effect and ±100 for the full control effect; nearly all actives have a fitted effect of over 60% in size
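Displacement of a biotinylated histone H3(1-15) peptide monomethylated at Lys9 (75 nM) from L3MBTL1 (50 nM) was measured by AlphaScreen after a 30 min room-temperature compound incubation; cefsulodin titration served as intraplate control.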
HP1b chromo inh: inhibitors of HP1-beta chromodomain binding to methylated histone tails | AID 540317 | 0.56% of 390,000 active | AlphaScreen HP1-beta / biotin-H3K9me3 peptide binding | Potency, µM (titrated, usually from 114 µM), for the others: at the highest dose activity change, negative = inhibition, most hits filed as inhibitors; note: nearly all actives have a fitted effect of over 70% in size
Target sequence (P83916 whole entry, looked up): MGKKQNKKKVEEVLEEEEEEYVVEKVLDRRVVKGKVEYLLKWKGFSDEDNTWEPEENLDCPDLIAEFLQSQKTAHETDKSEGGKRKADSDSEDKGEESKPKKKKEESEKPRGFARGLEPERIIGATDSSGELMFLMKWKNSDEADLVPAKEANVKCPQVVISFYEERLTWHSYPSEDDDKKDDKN
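HP1-beta protein (50 nM final) preincubated 30 min at room temperature with biotinylated H3(1-18)K9me3 peptide (50 nM) in PBS pH 7.4, 0.01% Tween-20, then compound added for 30 min. AlphaScreen streptavidin donor/nickel chelate acceptor beads (10 ug/mL final), 30 min dark, luminescence read.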
Active calls of the source: *; ? = inconclusive; · = no result given; ! = repeats disagree; [ ] = another dose, or the depositor's remark. Rows were chosen to be rich in hits. Some 10% of all compounds tested hit in one or more screens of this group. Calls come from the whole dose curve; as a rule, active = well fitted curve in the direction sought with a large enough effect; inconclusive = small, poorly fitted or top-dose-only effect, or another doubt; inactive = no such curve, though single readings can be large; an effect the other way counts as inactive or inconclusive. Potency is the fitted concentration of half-maximal effect.

SMILES	JMJD2A Tudor	G9a block	GLS inhibitor	BAZ2B block	L3MBTL1 block	HP1b chromo inh
C=CCNCC(=O)Nc1sc2c(c1C(=O)Nc1ccc(OC)cc1OC)CCC2	-31%	·	3%	-5%	7%	16%
Cc1ccc2nc(CN3CCN(S(=O)(=O)c4ccc(F)cc4)CC3)oc2c1	-1%	5%[59 µM]	0%	-14%	·	32%
O=C(NCc1ccccc1)C(=O)Nc1nccs1	?	13µM*	-2%	-15%	27%	32%
CCCNS(=O)(=O)c1cc(CN2C(=O)c3cccnc3C2=O)ccc1OC	89µM*	-8%	2%	?	·	8%
O=C(COc1ccc(Cl)cc1)NN=C1CCCCCCC1	-4%	59%	-18%	-9%	·	18%
Cc1ccccc1OCCCC(=O)Nc1ccc(N2CCOCC2)cc1	-21%	45µM*	31%	1%	-10%	9%
COc1ccc(/C=C/C(=O)NC(=S)NNC(=O)Cc2cccs2)cc1	13%	32µM*	13%	6%	·	41%
CCC(=O)Nc1nc2nc(-c3ccccc3)cc(=O)n2[nH]1	?	45µM*	-6%	-29%	·	-10%
Cc1nc(SCCC(C)C)c([N+](=O)[O-])[nH]1	-19%	28µM*	3%	0%	·	41%
CCCn1c(=O)c2sccc2n2c(CCCC(=O)Nc3ccccc3OCC)nnc12	5%	-3%[59 µM]	2%	-19%	·	36%
Cc1ccc(NC(=O)c2ccc(F)c(S(=O)(=O)NCCc3ccccc3)c2)cc1F	-29%	-23%[59 µM]	10%	2%	·	21%
CC(C)c1ccc(OCC(=O)NNC(=S)NC(=O)c2cccs2)c(Br)c1	-14%	52%	0%	-3%	·	-11%
CCOC(=O)c1cc(S(=O)(=O)N2CCN(c3cccc(C)c3C)CC2)[nH]n1	-31%	10µM*	12%	?	·	-2%[57 µM]
CC(=O)N1CCc2cc(Br)cc(S(=O)(=O)NCCc3cccc(C)c3)c21	-18%	5%[59 µM]	0%	-1%	·	16%
CCCc1cc(=O)n2c(C(=O)Nc3ccc(OCC)cc3)c(C(=O)Nc3ccc(C)cc3)sc2n1	-5%	?	4%	-1%	·	3%
CCC(C(=O)O)n1c(C(F)(F)F)nc2ccccc21 (stereo unspecified)	14%	0%[12.7 µM]	-1%	10%	1%[11.4 µM]	37%
COc1ccc(CCNCC(O)COc2cccc(Br)c2)cc1OC (stereo unspecified)	1µM*	·	16%	50µM*	·	?
Cc1cccc(-c2ccc3ncnc(NCc4cccc(F)c4)c3c2)c1	·	-45%[12.7 µM]	·	3%	-9%	·
COc1cccc(C2c3c(ncn(-c4ccccc4C#N)c3=N)Oc3ccc4ccccc4c32)c1 (stereo unspecified)	56µM*	·	·	·	·	·
O=[N+]([O-])c1ccc(N=Nc2c(O)[nH]c3ccc(F)cc23)cc1	?	40µM*	4%	-32%	·	-39%
CC(C)n1c(-c2ccc(C(C)(C)C)cc2)n[nH]c1=S	28µM*	2.5µM*	?	-31%	-1%	15%
COc1cccc(C2=CC(c3ccccc3F)n3ncc(C(=O)Nc4ccc(C)cc4)c3N2)c1 (stereo unspecified)	?	?	-4%	?	·	1%
CC(C)N1C(=O)CC2(CC[N+](C)(CCOC(=O)C(c3ccccc3)c3ccccc3)CC2)C1=O (stereo unspecified)	-7%	?	2%	45µM*	11%	26%
O=S(=O)(c1ccc(F)cc1)N1CC2CCCN2c2ccc(C(F)(F)F)cc21 (stereo unspecified)	-10%	89%[59 µM]	3%	-8%	8%	32%
CCn1c(C(=O)N2CCC(C(=O)N3CCN(c4ccccn4)CC3)CC2)cc2sccc21	-26%	-13%[59 µM]	8%	-25%	4%	17%
SMILES	JMJD2A Tudor	G9a block	GLS inhibitor	BAZ2B block	L3MBTL1 block	HP1b chromo inh
Cc1cc(/C=C2\SC(=S)NC2=O)c(C)n1-c1cccc(O)c1	-32%[11.4 µM]	40µM*	40%	50µM*	-29%	?
COc1ccc(COc2cc(-c3cccc(OC)c3)nc3ccc(NC(=O)c4cccnc4)cc23)cc1	?	50µM*	4%	-35%	-17%	-8%
Cc1cc(C)cc(NC(=O)Cn2cc(S(=O)(=O)NC(C)(C)C)c(S(=O)(=O)NC(C)(C)C)c2)c1	-25%	-28%[59 µM]	-1%	0%[57.1 µM]	·	1%
COc1ccc(S(=O)(=O)NNc2nc(C)cc(C)n2)cc1Br	-15%	22µM*	24%	6%	-2%	-8%
Cc1ccc(C)c(NC(=S)c2nc3ccccc3s2)c1	14µM*	?	-2%	4%	-15%	-15%
COc1ccc(N2CCN(C(=O)c3csc4ccccc34)CC2)cc1	?	20µM*	26%	-30%	-3%	-25%
O=c1c(-c2cccs2)nc2cnc(N3CCNCC3)nc2n1C1CC1	·	5%[0.501 µM]	·	·	·	·
Cc1cc(N/N=C2/CCCc3ccccc32)nc2ccccc12	?	50µM*	2%	?	8%	18%
CN1CCN(C(=O)C2CCCN(S(=O)(=O)c3ccc(F)cc3)C2)CC1 (stereo unspecified)	5.6µM*	14µM*	-13%	32µM*	·	?
O=C(NC(=S)Nc1ccc(S(=O)(=O)Nc2nccs2)cc1)c1cccnc1	-17%	45µM*	?	?	4%	-18%
CCN(CC)C(=O)Cn1c(=O)n(CC2CCC(C(=O)NC)CC2)c(=O)c2sccc21 (stereo unspecified)	1%	29%[59 µM]	-4%	22%	·	125%
CCNC(=O)COc1ccc(/C=C2\COc3ccccc3C2=O)cc1OC	-26%	40µM*	0%	-9%	·	4%
CC(C(=O)Nc1ncn[nH]1)N1C(=O)c2ccccc2C1=O (stereo unspecified)	-5%	?	3%	5%	-3%	44%
CCc1cc2c(CN3CCN(Cc4ccccc4)CC3)cc(=O)oc2cc1O	?	45µM*	27%	?	·	41%
CC(C)(C)NC(=O)C[C@H]1C[C@H](C(=O)N2CCCCC2)[C@@]2(C)c3[nH]c4cc(-c5ccco5)ccc4c3CCN2C1=O	50µM*	·	9%	·	-1%	-23%
COc1ccc(Cc2ccccc2C(=O)O)cc1	-10%	·	8%	·	·	9%[57 µM]

From PubChem BioAssay
